Measured values from PubChem BioAssay (NCATS).
A number with no mark means an inactive call. Inconclusive results are not listed. Activity calls are given as the source filed them. Unless noted, calls come from the whole dose curve; as a rule, active = well fitted curve in either direction with a large enough effect (not every such curve was filed as active); inconclusive = small, poorly fitted or top-dose-only effect, or another doubt; inactive = flat fitted curve, though single readings scatter.

Tests used:
[1] = biological target: Lysosomal acid glucosylceramidase (Homo sapiens) (UniProt P04062); test: Glucocerebrosidase-p2 (AID 348; in the data active = potency below about 10 µM; note: potency is the fitted concentration of half-maximal effect); settings: purified GBA, blue fluorogenic substrate, 40 min
Outline: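 Compounds titrated from 0.6 nM upwards against 0.2 nM enzyme in pH 5.9 citric acid/KH2PO4, taurocholate, tween-20; blue fluorogenic substrate 80 uM, 40 min room temperature, stopped and read Ex 365/Em 440 for AC50.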

[2] = AP1 Signaling Pathway (AID 357); settings: ME-180 AP-1-bla reporter, EGF-induced, beta-lactamase ratio, 5 h; at 7.69 µM (top of the series) unless noted;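 note: ME-180 reporter cells stimulated with EGF at its EC50 level; % is set by controls: 0 for no effect and ±100 for the full control effect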
Outline: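 AP-1-bla ME-180 cells, Opti-MEM + 0.5% dialyzed FBS, plated overnight 37 °C. Cpd titration + EC50 EGF, 5 h 37 °C. CCF4 2.5 h RT; ex 405, em 460/530 ratio → %activity, AC50.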

[3] = NFAT Signaling Pathway (AID 444); settings: Jurkat NFAT-bla M1, carbachol, beta-lactamase ratio, 5 h; at 7.69 µM (top of the series) unless noted;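 note: carbachol stimulus at about its EC50 of 1 µM final; % is set by controls: 0 for no effect and ±100 for the full control effect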
Outline: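 Jurkat cells with NFAT-driven β-lactamase reporter and co-expressed M1 receptor, stimulated with carbachol (final 1 uM, ~EC50), compound titration, 5 h at 37 °C. CCF4 loaded 1 h at RT; 460/530 nm ratio gave %activity and AC50.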

[4] = Stat Signaling Pathway (AID 446); settings: ME-180 SIE beta-lactamase reporter, IL-6 stimulated, 5 h; at 7.69 µM (top of the series) unless noted;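 note: ME-180 cervical cancer cells given 40 pM IL-6 alongside compound; SIE-controlled beta-lactamase reporter measured as 460/530 nm FRET emission ratio; % is set by controls: 0 for no effect and ±100 for the full control effect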
Outline: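 IL-6/STAT signaling read in ME-180 cells via an SIE beta-lactamase reporter. Stimulus was 40 pM IL-6 (its AC50) for 5 hrs, so both activation and inhibition register.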

[5] = biological target: Glucocorticoid receptor (Homo sapiens) (UniProt P04150); test: GR-GFP Redistribution (AID 450;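 active = compounds whose dose series gives a full or clear partial fitted curve of increased nuclear translocation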; note: potency is the fitted concentration of half-maximal effect); settings: U2OS GR-GFP nuclear translocation, laser cytometry, 2 h
[6] = biological target: Glucocorticoid receptor (Homo sapiens) (UniProt P04150); test: GR-EFC Redistribution (AID 451; calls by dose curve; note: potency is the fitted concentration of half-maximal effect); settings: CHO-K1 GR-EFC translocation, beta-gal luminescence, 2 h
Outline: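 CHO-K1 cells expressing nuclear EA and GR-ED fragments of b-gal; compounds titrated up to 46 uM final, 2 h at 37 C. GR nuclear translocation read as complemented b-gal luminescence after 1 h RT detection.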

[7] = biological target: Mitogen-activated protein kinase 10 (Mus musculus) (UniProt Q61831); test: JNK3 AlphaScreen Assay (AID 530); settings: JNK3 lysate, c-Jun phosphorylation; series mostly up to 11.4 µM;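 note: kinase came from lysate of stimulated human HepG2 cells; signal reports phosphorylation of biotinylated GST-cJun 1-79 at Ser73 with 10 µM ATP; % is set by controls: 0 for no effect and ±100 for the full control effect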
Outline: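 qHTS format: compounds tested as titrations against IL-1beta/TNF-alpha-activated HepG2 lysate JNK3 with biotin-GST-cJun substrate and 10 uM ATP at room temperature. Loss of anti-phospho-cJun AlphaScreen signal indicates inhibition.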

[8] = biological target: 3',5'-cyclic-AMP phosphodiesterase 4B (Homo sapiens) (UniProt Q07343); test: qHTS Assay for Inhibitors of PDE-IV (AID 607; active = well fitted activation curve with a large enough effect in the main read-out, with a control signal flat, not every such curve was filed as active; note: % of control where 0% means no effect); settings: HEK293 ACTOne CNG channel cells, membrane potential fluorescence; series mostly up to 22.9 µM
Outline: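 Live HEK293 cells with a modified cyclic nucleotide-gated (CNG) channel report intracellular cAMP via membrane-potential dye fluorescence (ex 535/em 590 nm). Endogenous PDE-IV was targeted. Compounds were tested at up to 22.9 uM final; RO 20-1724 100 uM served as control.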

[9] = qHTS Assay for Identification of Small Molecule Agonists for Hypoxia Response Element Signaling Pathway (AID 914; active = well fitted activation curve with a large enough effect in the signal ratio, with a control signal flat, not every such curve was filed as active; the % refers to the signal ratio; note: % of control where 0% means no effect); settings: ME-180 HRE-bla reporter, beta-lactamase ratio, CoCl2, 17 h; activation: stronger effect = higher value
Outline: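 ME-180 cells carrying an HRE-driven beta-lactamase reporter were treated with compounds in a titration series plus an EC50 level of CoCl2 for 17 h at 37 degrees Celsius; CCF4 readout as the 460nm/530nm ratio gave AC50 values.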

[10] = biological target: Cytochrome P450 2C19 (Homo sapiens) (UniProt P33261); test: qHTS Assay for Inhibitors and Substrates of Cytochrome P450 2C19 (AID 899; active = well fitted curve in the direction sought with a large enough effect; an effect the other way counts as inactive or inconclusive; note: % is set by controls: 0 for no effect and ±100 for the full control effect; nearly all actives have a fitted effect of over 60% in size); settings: recombinant CYP2C19, luciferin-H EGE luminescence; series mostly up to 11.4 µM
Outline: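 Signal comes from luciferase acting on luciferin released by CYP2C19-mediated hydroxylation of Luciferin-H EGE, 10uM (KM). Assay mix: 5nM enzyme, 50mM KPO4; 60 min at 37C with NADPH regeneration. Data normalized against 57uM ketoconazole.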

[11] = biological target: Cytochrome P450 3A4 (Homo sapiens) (UniProt P08684); test: qHTS Assay for Inhibitors and Substrates of Cytochrome P450 3A4 (AID 884; active = well fitted curve in the direction sought with a large enough effect; an effect the other way counts as inactive or inconclusive; note: potency is the fitted concentration of half-maximal effect; nearly all actives have a fitted effect of over 50% in size); settings: recombinant CYP3A4, Luciferin-PPXE luminescence; series mostly up to 57.1 µM
Outline: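 20 nM human CYP3A4 with 25 uM Luciferin-PPXE (at KM) in 200 mM KPO4, preincubated 10 min with compound; NADPH regeneration started a 60 min RT reaction. Luciferin detected by luminescence, normalized to 57 uM ketoconazole as full inhibition.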

[12] = biological target: Cytochrome P450 3A4 (Homo sapiens) (UniProt P08684); test: qHTS Assay for Activators of Cytochrome P450 3A4 (AID 885; active = well fitted curve in the direction sought with a large enough effect; an effect the other way counts as inactive or inconclusive; note: nearly all actives have a fitted effect of over 65% in size); settings: recombinant CYP3A4, Luciferin-PPXE luminescence, 60 min; series mostly up to 11.4 µM
Outline: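 Quantitative HTS format: compounds preincubated with 20nM human CYP3A4 and Luciferin-PPXE substrate at KM, reaction started by NADPH regeneration, stopped after 60 min, luciferase luminescence read 20 min later.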

Lysosomal acid glucosylceramidase (Homo sapiens), sequence (P04062 whole entry, looked up): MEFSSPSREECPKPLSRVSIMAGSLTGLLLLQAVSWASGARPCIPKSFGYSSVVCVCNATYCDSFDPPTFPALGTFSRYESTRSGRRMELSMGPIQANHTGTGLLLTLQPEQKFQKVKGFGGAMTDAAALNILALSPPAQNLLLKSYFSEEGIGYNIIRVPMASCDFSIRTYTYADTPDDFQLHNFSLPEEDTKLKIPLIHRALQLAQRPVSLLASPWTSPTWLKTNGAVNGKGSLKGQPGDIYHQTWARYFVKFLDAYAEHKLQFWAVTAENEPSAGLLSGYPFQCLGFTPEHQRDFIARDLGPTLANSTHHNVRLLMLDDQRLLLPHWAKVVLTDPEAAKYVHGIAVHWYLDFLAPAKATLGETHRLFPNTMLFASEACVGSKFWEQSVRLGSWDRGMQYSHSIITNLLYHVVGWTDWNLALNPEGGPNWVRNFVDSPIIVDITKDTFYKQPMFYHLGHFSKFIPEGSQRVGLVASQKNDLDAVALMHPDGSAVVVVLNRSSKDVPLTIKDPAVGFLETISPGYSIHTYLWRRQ
3',5'-cyclic-AMP phosphodiesterase 4B (Homo sapiens), sequence (Q07343 whole entry, looked up): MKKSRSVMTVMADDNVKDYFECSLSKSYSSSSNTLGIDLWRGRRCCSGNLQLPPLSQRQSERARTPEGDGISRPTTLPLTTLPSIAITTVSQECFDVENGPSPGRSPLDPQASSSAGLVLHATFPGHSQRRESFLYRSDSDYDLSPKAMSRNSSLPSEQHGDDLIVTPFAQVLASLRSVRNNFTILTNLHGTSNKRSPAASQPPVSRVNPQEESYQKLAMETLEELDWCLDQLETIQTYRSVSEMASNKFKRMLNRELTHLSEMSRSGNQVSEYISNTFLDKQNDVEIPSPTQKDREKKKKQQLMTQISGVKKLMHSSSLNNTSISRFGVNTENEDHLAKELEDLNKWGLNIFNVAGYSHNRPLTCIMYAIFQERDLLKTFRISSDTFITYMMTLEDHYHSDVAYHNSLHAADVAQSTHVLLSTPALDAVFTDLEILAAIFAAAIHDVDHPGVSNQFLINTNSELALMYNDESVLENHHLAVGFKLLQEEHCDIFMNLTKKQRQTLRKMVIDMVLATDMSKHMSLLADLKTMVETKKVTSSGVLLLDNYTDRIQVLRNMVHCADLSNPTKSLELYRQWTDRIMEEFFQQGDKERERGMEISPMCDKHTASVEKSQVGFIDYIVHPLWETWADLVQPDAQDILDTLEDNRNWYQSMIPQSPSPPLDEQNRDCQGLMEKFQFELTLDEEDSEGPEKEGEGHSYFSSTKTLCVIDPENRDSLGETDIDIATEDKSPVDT
Glucocorticoid receptor (Homo sapiens), sequence (P04150 whole entry, looked up, the tested form may be a part): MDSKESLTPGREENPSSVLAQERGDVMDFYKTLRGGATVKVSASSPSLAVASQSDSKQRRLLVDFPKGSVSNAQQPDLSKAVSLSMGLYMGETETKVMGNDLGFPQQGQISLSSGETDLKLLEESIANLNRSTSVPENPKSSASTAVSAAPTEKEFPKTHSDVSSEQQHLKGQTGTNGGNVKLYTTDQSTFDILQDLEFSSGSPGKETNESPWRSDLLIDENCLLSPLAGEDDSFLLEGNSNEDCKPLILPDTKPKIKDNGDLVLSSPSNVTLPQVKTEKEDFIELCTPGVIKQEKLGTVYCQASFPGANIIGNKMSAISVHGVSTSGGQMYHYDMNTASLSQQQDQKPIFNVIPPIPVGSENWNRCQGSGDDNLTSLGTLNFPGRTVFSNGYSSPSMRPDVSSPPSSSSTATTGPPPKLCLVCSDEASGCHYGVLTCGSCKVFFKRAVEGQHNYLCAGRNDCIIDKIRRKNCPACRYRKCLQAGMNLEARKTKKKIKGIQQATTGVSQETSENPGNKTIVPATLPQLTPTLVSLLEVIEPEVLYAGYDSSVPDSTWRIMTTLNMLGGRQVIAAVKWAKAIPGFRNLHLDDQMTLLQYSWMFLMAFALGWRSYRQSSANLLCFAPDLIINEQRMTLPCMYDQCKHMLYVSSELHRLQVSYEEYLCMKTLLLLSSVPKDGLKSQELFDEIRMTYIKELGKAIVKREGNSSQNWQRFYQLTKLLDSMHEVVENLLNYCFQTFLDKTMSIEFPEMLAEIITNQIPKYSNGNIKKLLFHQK
Cytochrome P450 3A4 (Homo sapiens), sequence (P08684 whole entry, looked up): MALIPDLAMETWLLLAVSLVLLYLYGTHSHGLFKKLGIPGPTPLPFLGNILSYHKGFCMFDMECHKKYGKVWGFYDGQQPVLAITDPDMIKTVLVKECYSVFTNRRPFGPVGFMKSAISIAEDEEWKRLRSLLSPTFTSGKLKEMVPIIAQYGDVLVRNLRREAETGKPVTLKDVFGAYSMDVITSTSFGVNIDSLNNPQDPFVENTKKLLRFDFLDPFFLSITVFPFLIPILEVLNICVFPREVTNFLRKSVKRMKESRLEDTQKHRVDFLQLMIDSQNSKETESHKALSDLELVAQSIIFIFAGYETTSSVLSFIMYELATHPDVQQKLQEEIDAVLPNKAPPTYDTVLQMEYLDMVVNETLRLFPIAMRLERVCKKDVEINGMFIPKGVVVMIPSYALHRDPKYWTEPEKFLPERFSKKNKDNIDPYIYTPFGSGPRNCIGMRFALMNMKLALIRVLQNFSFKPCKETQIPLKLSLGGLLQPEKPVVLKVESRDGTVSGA
Cytochrome P450 2C19 (Homo sapiens), sequence (P33261 whole entry, looked up): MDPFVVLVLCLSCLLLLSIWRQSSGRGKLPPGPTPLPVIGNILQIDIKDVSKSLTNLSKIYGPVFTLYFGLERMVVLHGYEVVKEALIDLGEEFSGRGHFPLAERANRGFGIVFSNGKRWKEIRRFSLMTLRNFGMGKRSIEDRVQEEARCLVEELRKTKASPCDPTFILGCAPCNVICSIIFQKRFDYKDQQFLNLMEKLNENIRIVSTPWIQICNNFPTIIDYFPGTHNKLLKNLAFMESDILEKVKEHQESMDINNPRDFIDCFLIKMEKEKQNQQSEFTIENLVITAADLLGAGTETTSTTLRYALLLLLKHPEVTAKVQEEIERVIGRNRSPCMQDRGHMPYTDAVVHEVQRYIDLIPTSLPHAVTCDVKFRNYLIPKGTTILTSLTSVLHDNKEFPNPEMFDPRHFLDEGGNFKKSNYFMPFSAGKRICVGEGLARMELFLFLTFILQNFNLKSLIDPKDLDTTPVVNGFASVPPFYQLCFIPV

| Compound | Potency [1] | activity change, negative = inhibition [2] | activity change, negative = inhibition [3] | activity, negative = inhibition [4] | Potency [5] | Potency [6] | Potency [7] | Potency [8] | activation [9] | Potency [10] | Potency [11] | Potency [12] |
| --- | --- | --- | --- | --- | --- | --- | --- | --- | --- | --- | --- | --- |
| Cc1cc(=O)[nH]c2cc3oc4ccccc4c3cc12 | > 11.4 µM | 6.73% | 8.67% | -1.36% | > 46 µM | > 9.22 µM | inactive | inactive | -6.85% |  |  |  |
| Nc1nc(C(=O)O)c(N=Nc2ccccc2)c(=O)[nH]1 | > 11.4 µM | 4.49% | -22.9% | 7.24% | > 46 µM | > 9.22 µM |  | inactive |  |  |  |  |
| O=c1cc(N=Nc2ccc(O)cc2)[nH]c(=O)[nH]1 | > 11.4 µM | -6.46% | -4.22% | 4.24% | > 46 µM | > 9.22 µM | inactive | inactive | -26.3% |  |  |  |
| c1ccc(-c2cc(-c3cc(-c4ccccn4)[nH]n3)n[nH]2)nc1 | > 11.4 µM | 4.94% | 1.51% | -2.75% | > 46 µM | > 9.22 µM | inactive | inactive | 3.17% |  |  |  |
| COCCn1c(=O)c(-c2ccc(OC)cc2)nc2cnc(Oc3ccccc3)nc21 | > 11.4 µM | -9.38% | 12.7% | 16.5% | > 9.22 µM | > 46 µM |  | inactive |  |  |  |  |
| Cc1cc(=O)oc2cc(O)c(CN(C)CC(=O)O)cc12 | > 11.4 µM | 8.78% | 10.9% | -5.54% | > 46 µM | > 9.22 µM | inactive | inactive | 2.1% | inactive |  |  |
| CN1CCC[C@@H]1c1cccnc1.O=C(O)c1ccccc1O.O=C([OH2+])c1ccccc1O.O=C([OH2+])c1ccccc1O.O=C([OH2+])c1ccccc1O.[Cu] | > 11.4 µM | 0.0867% | -1.52% | 12.5% |  |  | inactive | inactive |  |  |  |  |
| CN1CCC(n2[nH]c(-c3ccccc3)c(Cc3ccccc3)c2=O)CC1 | > 11.4 µM | -1.32% | -82.4% (active) | 11.1% |  | > 9.22 µM | inactive | inactive |  |  | 3.98 µM (active) | inactive |
| O=S(=O)(c1cccc(C(F)(F)F)c1)N1c2ccccc2-n2cccc2[C@H]1c1cccnc1 | > 11.4 µM | -23.2% | -6.39% | -6.23% |  | > 9.22 µM | inactive | inactive |  |  |  |  |
| COc1ccc(C(=O)N2CCC3(CC2)CN(c2ccccc2)C3)cc1 | > 11.4 µM | -16.2% | 5.84% | -21.3% |  | > 46 µM | inactive | inactive |  |  |  |  |
